# Experimental data published in the supplement of paper PMC5641865, “A screen for kinase inhibitors identifies antimicrobial imidazopyridine aminofurazans as specific inhibitors of the Listeria monocytogenes PASTA kinase PrkA” (The Journal of Biological Chemistry, 2017).
# ± gives the standard deviation of the averaged measurements.
# Tested on: Listeria monocytogenes 10403S
# Assay: growth inhibition relative to ceftriaxone-alone control; higher = stronger potentiation of ceftriaxone growth inhibition
# Conditions: 10 µM; ceftriaxone 1 ug/ml; 12 h
# 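Also: End-point A600 read in BHI broth at 37 °C with 2% DMSO, inhibition computed as (1 − OD with compound plus ceftriaxone ÷ OD with ceftriaxone only) × 100.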
row,SMILES,growth inhibition
1,CCn1cc(-c2ccnc3[nH]c(-c4cccc(CN(C)C)c4)cc23)c(-c2ccc(NC(=O)N(C)C)cc2)n1,26.7 ± 18%
2,O=C1NC(=O)C(=Cc2ccc(-c3ccc(F)cc3)o2)S1 (stereo in doubt),31.8 ± 28%
3,O=C(Nc1n[nH]c2nc(-c3ccco3)ccc12)C1CC1,0.454 ± 0.64%
4,CN(C)C(=O)O[C@H]1CN[C@H](C#Cc2cc3ncnc(Nc4ccc(OCc5cccc(F)c5)c(Cl)c4)c3s2)C1,-7.88 ± 10%
5,CCCS(=O)(=O)Nc1ccc(F)c(C(=O)c2c[nH]c3ncc(Cl)cc23)c1F,24.2 ± 22%
6,Clc1ccc(CNc2nccc(-c3cnn4ncccc34)n2)cc1,-1.66 ± 1.6%
7,COC(=O)c1ccc2c(C(=Nc3ccc(N(C)C(=O)CN4CCN(C)CC4)cc3)c3ccccc3)c(O)[nH]c2c1 [BIBF1120 (Vargatef)],21.6 ± 14%
8,CCN1CCC(C(=O)Nc2n[nH]c3nnc(-c4cccc(F)c4F)cc23)CC1,0.339 ± 3.9%
9,C=CC(=O)N1CCC[C@@H](n2nc(-c3ccc(Oc4ccccc4)cc3)c3c(N)ncnc32)C1,42.1 ± 24%
10,CN(c1ncccc1CNc1nc(Nc2ccc3c(c2)CC(=O)N3)ncc1C(F)(F)F)S(C)(=O)=O,41.8 ± 28%
11,CC1(C)CNc2cc(NC(=O)c3cccnc3NCc3ccncc3)ccc21 [Motesanib Diphosphate (AMG-706)],22.2 ± 22%
12,Fc1ccc(-c2c(-c3ccncc3)nc3n2CCS3)cc1,-6.65 ± 12%
13,Nc1ccc(C#Cc2cncnc2Nc2ccc(OCc3cccc(F)c3)c(Cl)c2)cc1,-6.22 ± 2.5%
14,COc1cccc2cc(-c3nc([C@H]4CC[C@H](C(=O)O)CC4)n4ncnc(N)c34)[nH]c12,16.8 ± 14%
15,Cc1ccc2c(-c3ccnc(Nc4cccc(C(F)(F)F)c4)n3)c(-c3ccccc3)nn2n1,-3.53 ± 4.7%
16,O=C(Nc1ccc(Oc2ccc3[nH]c(NC(=O)c4ccco4)nc3c2)cc1)Nc1cc(C(F)(F)F)ccc1F,9.02 ± 5.9%
17,CN(c1ccc(NC(=O)NCCN2CCOCC2)cc1)c1ccnc(Nc2ccc(CS(C)(=O)=O)cc2)n1,-5.31 ± 3%
18,O=C1Nc2ccccc2/C1=C1/Nc2ccccc2C1=O [Indirubin],-11.4 ± 11%
19,N#Cc1cccc(Nc2nccc(-c3cnn4ncccc34)n2)c1,-0.568 ± 0.54%

row,SMILES,growth inhibition
1,CN1CCN(c2cccc(Nc3nc4c(-c5ccc(S(C)(=O)=O)cc5)cccn4n3)c2)CC1,69 ± 27%
2,NC(=O)Nc1cc(-c2cccc(F)c2)sc1C(=O)N[C@H]1CCCNC1,16.7 ± 12%
3,O=C(O[C@H]1CN[C@H](C#Cc2cc3ncnc(Nc4ccc(Cc5ccccc5)cc4)c3s2)C1)N1CCOCC1,-6.43 ± 10%
4,CCOc1nccc2c1nc(-c1nonc1N)n2CC,13.6 ± 0.53%
5,C=CC(=O)Nc1cccc(Oc2nc(Nc3ccc(N4CCN(C)CC4)cc3OC)ncc2Cl)c1,-1.74 ± 9.7%
6,CN(c1ccc(NC(=O)Nc2ccc(OC(F)(F)F)cc2)cc1)c1ccnc(Nc2cccc(S(N)(=O)=O)c2)n1,-3.28 ± 2%
7,CCn1c(-c2nonc2N)nc2c(C#CC(C)(C)O)nc(OC[C@H](N)c3ccccc3)cc21,66.2 ± 2.7%
8,Fc1ccc(-c2ncn(CCCN3CCOCC3)c2-c2ccncc2)cc1,1.14 ± 3.2%
9,COc1cc(Nc2ncc3c(C)nc(-c4cccc(C(F)(F)F)c4)n3n2)cc(OC)c1OC,-2.03 ± 8.5%
10,CCCNC(=O)Nc1ccc(Oc2ncnc3cc(OC)c(OC)cc23)cc1Cl,12.7 ± 1.9%
11,NS(=O)(=O)c1cccc(N/C=C2\C(=O)Nc3ccccc32)c1,-6.18 ± 1%
12,COc1cc(C)c(N(C)C(=O)CN(C)C)cc1Nc1nc(Nc2cccc(F)c2C(N)=O)c2cc[nH]c2n1,-0.447 ± 1%
13,CC1=C(C(=O)Nc2ccc3[nH]nc(C)c3c2)C(c2ccc(C(F)(F)F)cc2)CC(=O)N1 (stereo not drawn),-1.71 ± 13%
14,CNC(=O)c1cc(Oc2ccc(NC(=O)Nc3cc(C(C)(C)C)nn3-c3ccc4ncccc4c3)c(F)c2)ccn1 [DCC-2036 (Rebastinib)],21 ± 0.51%
15,O=c1cc(N2CCOCC2)oc2c(-c3cccc4c3sc3ccccc34)cccc12,26.2 ± 7%
16,COC(=O)c1cncc(/C=C/c2c(C)cc(O)cc2C)c1,-6.45 ± 1.7%
17,NC(=O)c1sc(-n2cnc3ccccc32)cc1OCc1ccccc1Br,-4.4 ± 0.65%
18,O=C1Nc2ccc(C(=O)c3ccco3)cc2C1=Cc1cc(Cl)c(O)c(Cl)c1,13.9 ± 4.5%
19,CN(C)C(=O)O[C@@H]1CN[C@@H](C#Cc2cc3ncnc(Nc4ccc(OCc5cccc(F)c5)c(Cl)c4)c3s2)C1,-5.56 ± 8.1%
